Only some compounds are listed: those with a hit (about 13% of all), similar ones and a draw of the others.
Pf growth 48h: Primary qHTS for delayed death inhibitors of the malarial parasite plastid, 48 hour incubation | P. falciparum luciferase growth in erythrocytes, 48 h | Potency, µM (doses to about 28.7 µM), for inactives: top-dose activity change, negative = inhibition, most hits filed as inhibitors | hit rate 5.9% among 310,000 | AID 504832, 2011; also: potency is read from the fitted curve at half-maximal effect
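Cell-based growth assay: transgenic P. falciparum expressing firefly luciferase, cultured in red cells within RPMI 1640 containing 0.5% w/v Albumax, 24 mM bicarbonate and gentamycin. A drop in luciferase activity indicates inhibition.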
HCMV inh: qHTS Assay for inhibitors of the human cytomegalovirus (HCMV); AID 1259415, 2018; HFF cells, HCMV-luciferase reporter, 72 h; stronger effect = lower value; activity change, negative = inhibition, % at 57.5 µM; hit rate 4.5% among 410,000; in the data active = activity change below about -60%; inconclusive = no clear call, values can overlap the other calls; inactive = above about -39%
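Steps: HFFs plated, 16 h 37C; compounds added; HCMV-luciferase added to MOI 1 PFU/cell; 72 h 37C; OneGlo reagent, 5 min room temperature; luminescence read, normalized to controls.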
HCV inhibitor: qHTS Assay for Inhibitors of Hepatitis C Virus (HCV) | Huh7.5.1 HCVcc-Cre infection, luciferase reporter, 44 h | hit rate 3.4% among 340,000 | Potency, µM (doses to about 41.8 µM), for inactives: at the top dose activity change, negative = inhibition, hits mostly inhibitors; also: potency is read from the fitted curve at half-maximal effect
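Reporter virus HCVcc-Cre (~0.5 moi) infects cells exposed to compound; seeding density 1,000 cells/well with 4 h settling beforehand. Luminescence, 15 sec read, taken 44 h post-infection following a 15 min RT substrate incubation.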
Pf growth 96h: Primary qHTS for delayed death inhibitors of the malarial parasite plastid, 96 hour incubation | P. falciparum luciferase reporter growth, 96 h | hit rate 6.9% among 320,000 | AID 504834, 2011 | Potency, µM (highest dose often 28.7 µM), inactives show at the top dose activity change, negative = inhibition, usual class: inhibitors; also: potency is read from the fitted curve at half-maximal effect
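Readout is luminescence from an integrated firefly luciferase in P. falciparum. Red cells, 2% hematocrit and 0.05% parasitemia final, were cultured with compound through two parasite generations (96 hours) at 37 C, 5% CO2.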
An asterisk follows results filed as active; ? = inconclusive; · = not tested or not shown; [ ] = dose if it differs, or a comment. Unless noted, calls follow the shape of the dose curve; as a rule, active = well fitted inhibition curve with a large enough effect; inconclusive = small, poorly fitted or top-dose-only effect, or another doubt; inactive = no such curve, though single readings can be large or run the other way. % is scaled to controls: 0 for no effect and ±100 for the full control effect.

SMILES	Pf growth 48h	HCMV inh	HCV inhibitor	Pf growth 96h
O=C(NCCc1c[nH]c2ccccc12)C(=O)NCC1OCCCN1S(=O)(=O)c1cccs1 (configuration not stated)	?	-19	?	-22%
CCc1ccc(NC(=O)c2ccc(F)c(S(=O)(=O)NC3CCCCCC3)c2)cc1	·	-79*	·	·
CN1CCC(N(C)S(=O)(=O)c2ccc(NC(=O)COc3ccc(Br)cc3Cl)cc2)CC1	4.1µM*	-21	10µM*	2.1µM*
COc1ccc(-n2c(=O)c3c4c(sc3n(CC(=O)NCC3CCCO3)c2=O)CN(C(C)=O)CC4)cc1OC (configuration not stated)	·	-12	·	·
CC1CCN(C(=O)C2CCN(c3ncnc4c3nc3n4CCCCC3)CC2)CC1	-8%	?	1%	?
Cc1cccc(C)c1-n1nnnc1C(=O)c1cccnc1	·	22	·	·
Cn1ncc([N+](=O)[O-])c1C(=O)Nc1ccn(Cc2ccccc2F)n1	?	-62*	·	36%
Cc1ccc(S(=O)(=O)N2CCN(C(=O)c3c(C)nn(-c4ccccc4)c3Cl)CC2)cc1	?	-75*	?	?
C/C=C/C(=O)Nc1cccc(C2=NOC3(C2)C[C@@H](C(N)=O)N(C(=O)C(c2ccccc2)c2ccccc2)C3)c1 (some centres not stated)	12µM*	13	?	13µM*
CC1CCN(S(=O)(=O)c2ccc3c(c2)oc(=O)n3C)CC1	-8%	12	9%	0.47µM*
c1ccc(C2(Cn3ccc4ccccc43)OCCO2)cc1	13µM*	-39	?	?
COc1ccc(NC(=O)C(=O)NCCc2ccccc2)cc1OC	·	-64*	·	·
CC(=O)c1c(C)[nH]c(C(=O)Nc2ccc(Cl)c(S(=O)(=O)N(C)C)c2)c1C	?	101	?	?
O=C(NC1(C(F)(F)F)C(=O)Nc2c1c(=O)[nH]c(=O)n2-c1ccccc1)c1ccccc1Cl (configuration not stated)	·	6	·	·
O=C(/C=C/c1ccc(Cl)cc1)Nc1ccc(CN2CCOCC2)cc1	?	-89*	?	?
CCCN(Cc1cccs1)C(=O)Nc1ccc(F)c(Cl)c1	·	1	·	·
CCc1ccc2nc(N(CCCN(C)C)C(=O)c3ccc(S(=O)(=O)N4CCCc5ccccc54)cc3)sc2c1	?	-89*	?	?
COc1cccc2c(=O)c(C(=O)O)c[nH]c12	19%	33	8%	·
CCc1cc(Cn2nc(-c3ccccc3)cc2C(=O)NCc2cccs2)on1	15µM*	23	?	5.9µM*
Cc1ccccc1N/C(SCc1ccc(Cl)cc1)=C(/C#N)C(=O)NCc1ccco1	?	0	-26%	?
COc1cccc(C(=O)Nc2ccc3[nH]ncc3c2)c1	170%	93	-13%	?
CCOC(=O)c1cc(-c2cccs2)nc2c1c(C)nn2-c1ccccn1	-21%	-86*	10µM*	?
O=C(CSc1ncn[nH]1)NCCOc1ccccc1	13%	-23	11%	-2%
Cc1ccc(NC(=O)c2cc(-c3cc(Cl)ccc3O)n[nH]2)cc1C	1.9µM*	14	12%	1.7µM*
CNC(=O)Oc1ccc2c(c1)[C@]1(C)CCN(C)[C@@H]1N2C	8.3µM*	-18	1%[8.37 µM]	3.7µM*
SMILES	Pf growth 48h	HCMV inh	HCV inhibitor	Pf growth 96h
Cc1cc(C)c(OCCCCN(C)C)c(Br)c1	-14%	-25	?	6%
Cc1csc(NC(=O)C(C)Oc2ccc(Cl)cc2C)n1 (configuration not stated)	13µM*	0	?	?
O=C(N/C(=C/c1cccs1)C(=O)N1CCOCC1)c1cccs1	-2%	-21	23%	9.3µM*
Cn1c(=O)c(NC2CCCCC2)c2c3c(cccc31)C(=O)c1ccccc1-2	13µM*	5	?	0%
CC(C)(C)OC(=O)NC(Cc1ccccc1)C(=O)N1CCC(C(=O)NCC(=O)Nc2ccc(F)cc2)CC1 (configuration not stated)	?	-5	-10%	12µM*
O=C(Nc1ccccc1OC(F)F)c1ccn2ccnc2n1	·	9	·	·
Cc1cc(Cl)ccc1OC(C)C(=O)Nc1ccccc1N1CCOCC1 (configuration not stated)	7.4µM*	-38	10µM*	·
C[C@]12CC[C@H]3c4ccc(O)cc4CC[C@@H]3[C@H]1CC[C@@H]2OC(=O)CCC1CCCC1	17µM*	·	·	13µM*
Cc1ccc(N2CCN(Cc3nnc(-c4ccc5c(c4)OCO5)o3)CC2)c(C)c1	·	4	·	·
Cc1cc(C)c2sc(N(CCCN(C)C)C(=O)c3ccc(S(=O)(=O)N(C)Cc4ccccc4)cc3)nc2c1	?	-27	?	?
COc1ccc(C2=Nn3c(nnc3-c3ccccc3OC)SC2)cc1OC1CCOC1 (configuration not stated)	·	-90*	·	·
COc1ccc(OC)c(C2=NO[C@@](CC(=O)O)(C(=O)Nc3ccc4c(c3)OCCO4)C2)c1	12%	-100*	-6%	20%
CC(C)(C)c1cc(Br)c(O)c(N=Nc2ccc(S(=O)(=O)N3CCOCC3)cc2)c1	12µM*	?	-19%	10µM*
C[C@@H](NC(=O)c1nc[nH]c1C(=O)NCc1ccc(CNC(=O)OC(C)(C)C)cc1)c1ccccc1	12µM*	-27	?	?
CC(NC(=S)NC1CCCCC1)c1ccccc1 (configuration not stated)	?	?	?	38%
COC(=O)[C@H]1[C@H](CO)[C@H]2Cn3c(cccc3=O)[C@@H]1N2Cc1ccncc1	·	6	·	·
CCOC(=O)c1ccc(N2Cc3ccccc3C2)cc1O	4.1µM*	58	?	2%
O=c1[nH][nH]c2c1[C@H](c1ccc(Cl)cc1)O[C@H](C1CCCC1)C2	·	-6	·	·
C=C(C)COc1ccc(-c2nc(N)ncc2Oc2ccccc2OC)c(O)c1	?	12	?	?
c1ccc(CNc2ncnc3sc4c(c23)CCCC4)nc1	16%	?	?	38%
O=C(C[C@H]1C(=O)N(C2CCCCC2)C[C@@H]1c1ccccc1)Nc1ccc(Br)cc1	·	-1	·	·
COc1ccc(CCNC(=O)CCCn2c(=O)c3ccccc3n(CC(=O)Nc3ccc(C)cc3Cl)c2=O)cc1OC	·	-39	·	·
CC1CCC(C(=O)NC(C(=O)OCC(=O)c2ccccc2)C(C)C)CC1 (configuration not stated)	·	-28	·	·
CC1CCN(S(=O)(=O)c2ccc(NC(=O)Cn3nnc(-c4ccccc4)n3)cc2)CC1	?	-27	-5%	26%
CN=c1scc(-c2cccs2)n1/N=C/c1ccccc1O	-88%	-98*	13µM*	-56%
COc1cc(NC(=O)c2cc3c(C)nc4ccccc4c3o2)cc(OC)c1OC	·	-24	?	0%
Fc1cnc(Cl)nc1N1CCN(c2ccccc2)CC1	17%	-9	-1%	0%
